Several values for one entry are separate records, joined by “and”; a condition that tells them apart may be missing. Identical values can stand only once. Results filed as inconclusive are left out. Activity calls are given as the source filed them.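 How the source made its calls, unless noted: active means compounds killing one labelled cell type while sparing the other, by normalised counts and ratio limits, not self-fluorescent; inactive means the rest.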
Assays:
[1] = EMT-state selective cytotoxicity in co-culture – imaging, PC-3E GFP, TEM4-18 mCherry, primary screen (AID 1345086); conditions: PC-3E GFP / TEM4-18 mCherry co-culture, imaging cell counts, at 1 µM; for red/green cell ratio (normalised): actives lie on both sides, counts scaled to control wells, 1 = unselective;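 on all read-outs here: cells exposed to compound for 72 h before imaging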;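 on red/green cell ratio (normalised): normalised mesenchymal count divided by normalised epithelial count so high means epithelial killing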
[2] = galactose survival enhancers in mitochondrial complex I cybrids – cell-based, galactose medium, ATP luminescence, primary screen (AID 1645843;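 active means z-score of at least 1.8 in each of two replicates, scored against plate mean and spread of sample wells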;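 further: positive z means more ATP and so rescue of galactose-driven cybrid death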); conditions: complex I mutant cybrid cells, 72 h, stronger effect = higher value
[3] = blockers of polyQ-driven CASP3 activation – cell-based (AID 1583); conditions: polyglutamine-induced caspase-3 activation, cell assay; stronger effect = higher value;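 tested at 10 µM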
[4] = yeast 75Q aggregation reduction – 75Q-TubU reporter (AID 1593); conditions: Yeast 75Q polyglutamine aggregation reporter
[5] = target: Mitogen-activated protein kinase 7 (Homo sapiens) (UniProt Q13164); assay: Gal4-ERK5 driven luciferase induction – cell-based, HTS, primary screen (AID 1508626;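 active means luciferase signal above three times the same-plate solvent-only control wells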;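 further: luciferase driven by Gal4-ERK5 fusion binding five Gal4 sites before minimal TATA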); conditions: HeLa Gal4-ERK5 transactivation, 18 h, at 5 µM, stronger effect = higher value
Chain of Mitogen-activated protein kinase 7 (Homo sapiens) (Q13164 whole entry, looked up, the tested form may be a part): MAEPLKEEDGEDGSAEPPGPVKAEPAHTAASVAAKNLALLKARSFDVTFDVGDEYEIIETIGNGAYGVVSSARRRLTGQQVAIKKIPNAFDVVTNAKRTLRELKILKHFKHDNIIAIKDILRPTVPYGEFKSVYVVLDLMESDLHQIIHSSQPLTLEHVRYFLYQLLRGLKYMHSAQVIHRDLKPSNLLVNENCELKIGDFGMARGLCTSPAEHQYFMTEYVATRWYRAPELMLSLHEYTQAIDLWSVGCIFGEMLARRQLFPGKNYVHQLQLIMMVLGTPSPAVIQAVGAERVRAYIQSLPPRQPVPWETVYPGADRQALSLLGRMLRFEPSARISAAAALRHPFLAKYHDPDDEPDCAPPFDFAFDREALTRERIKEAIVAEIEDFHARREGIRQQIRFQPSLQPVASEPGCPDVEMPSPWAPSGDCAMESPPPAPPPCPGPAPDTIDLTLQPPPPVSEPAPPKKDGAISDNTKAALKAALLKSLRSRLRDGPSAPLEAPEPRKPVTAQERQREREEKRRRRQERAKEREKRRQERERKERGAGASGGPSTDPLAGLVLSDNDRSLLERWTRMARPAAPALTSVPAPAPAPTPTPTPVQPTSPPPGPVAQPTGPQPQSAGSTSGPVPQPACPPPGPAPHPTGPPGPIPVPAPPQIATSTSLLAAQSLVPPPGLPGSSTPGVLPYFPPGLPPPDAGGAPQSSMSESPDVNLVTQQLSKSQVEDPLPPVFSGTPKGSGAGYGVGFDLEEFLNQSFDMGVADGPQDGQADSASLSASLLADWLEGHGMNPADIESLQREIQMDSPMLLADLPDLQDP

[6] = test system: Aerobactin synthetase IucA (Klebsiella pneumoniae); assay: inhibition of K. pneumoniae IucA enzyme – biochemical, Tocris library, absorbance (AID 1345561; call rule not given here;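 further: 100% = enzyme without compound and 0% = no enzyme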); conditions: purified IucA enzyme assay, absorbance (OD) read-out; stronger effect = lower value;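 tested at 8 µM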
[7] = viability loss in pontine glioma line – cell-based, SU-DIPG-XVII, MIPE5.0, CellTiter-Glo, qHTS, dose response (AID 1347060; cut-off not given, nearly all actives have AC50 up to about 26 µM;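 further: cells exposed to compound for 48 hours before viability readout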); conditions: CellTiter-Glo ATP luminescence
[8] = viability loss in pontine glioma line – cell-based, SU-DIPG-XIII, MIPE4.0, CellTiter-Glo, qHTS, dose response (AID 1347061; cut-off not given, nearly all actives have AC50 up to about 37 µM;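 further: cells exposed to compound for 48 hours before readout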); conditions: CellTiter-Glo ATP luminescence
[9] = viability loss in pontine glioma line – cell-based, JHH-DIPG-1, MIPE4.0, CellTiter-Glo, qHTS, dose response (AID 1347062; cut-off not given, nearly all actives have AC50 up to about 27 µM;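 further: cells exposed to compound for two days before readout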); conditions: JHH-DIPG-1 viability, CellTiter-Glo ATP luminescence
[10] = viability loss in pontine glioma line – cell-based, SU-DIPG-IV, MIPE4.0, CellTiter-Glo, qHTS, dose response (AID 1347063; cut-off not given, nearly all actives have AC50 up to about 30 µM;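 further: compound exposure lasted 48 hours before the viability readout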); conditions: CellTiter-Glo ATP luminescence
[11] = viability loss in pontine glioma line – cell-based, SU-DIPG-XIII, MIPE5.0, CellTiter-Glo, qHTS, dose response (AID 1347064; cut-off not given, nearly all actives have AC50 up to about 23 µM;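 further: cells exposed to compound for 48 hours before the viability read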); conditions: CellTiter-Glo ATP luminescence
[12] = viability loss in pontine glioma line – cell-based, SU-DIPG-XXV, MIPE5.0, CellTiter-Glo, qHTS, dose response (AID 1347065; cut-off not given, nearly all actives have AC50 up to about 26 µM;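 further: cells exposed to compound for 48 hours before ATP readout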); conditions: CellTiter-Glo ATP luminescence
[13] = growth inhibition of DIPG cells – cell-based, MIPE4.0 library, CellTiter-Glo luminescence, qHTS (AID 1347066; cut-off not given, nearly all actives have AC50 up to about 30 µM;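 further: cells exposed to compound for 48 hours before readout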); conditions: SU-DIPG-VI viability, CellTiter-Glo ATP luminescence
[14] = JHH-DIPG-1 glioma cell viability, MIPE5.0 library, CellTiter-Glo luminescence, qHTS (AID 1347067; cut-off not given, nearly all actives have AC50 up to about 26 µM;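 further: cells exposed to compound for 48 hours before readout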); conditions: JHH-DIPG-1 glioma viability, CellTiter-Glo ATP luminescence
[15] = growth inhibition of DIPG cells – cell-based, MIPE5.0 library, qHTS (AID 1347068; cut-off not given, nearly all actives have IC50 up to about 30 µM;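 further: cells exposed to compound for 48 hours before viability readout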); conditions: SU-DIPG-XXV viability
[16] = viability loss with induced miR-34 in A549 – imaging, A549 dox-inducible miR-34, nuclei and caspase counts, primary screen (AID 1347080;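 active means compounds whose cell count with miR-34 switched on is under 0.7 times the count with it off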); conditions: A549 miR-34 inducible, Hoechst nuclei count, 48 h
[17] = P. berghei load reduction in hepatocytes – cell-based, HepG2, luciferase luminescence, HepG2 viability, primary screen (AID 624349; in the data active means parasite load remaining mostly below about 12%, no sharp cut-off; inactive means mostly above about 10%;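 further: 100% = mean of DMSO negative control wells on the same plate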); conditions: P. berghei liver stage in HepG2, luciferase luminescence, concentration not given here; parasite load remaining: stronger effect = lower value; viability: measured here: HepG2 viability without parasites
[18] = compounds altering HSF1 focus formation in cells – imaging, Selleck Cancer Library (AID 1347162; in the data active means plate-normalised HSF1 focus index below about 0.46); conditions: human cells, HSF1 nuclear foci imaging, at 10 µM; SSMD: measured here: HSF1 foci SSMD mean; cell count: measured here: cell number; plate-normalised HSF1 focus index: stronger effect = lower value
[19] = measured here: epithelial PC-3E GFP cell survival
[20] = measured here: mesenchymal TEM4-18 mCherry cell survival
[21] = stronger effect = lower value, cell number ratio, induced over uninduced
[22] = measured here: relative caspase fold change +Dox/-Dox
[23] = measured here: total cells with miR-34 induction, stronger effect = lower value
[24] = measured here: total cells without miR-34 induction

## CN[C@@H]1[C@@H](O)[C@@H](O[C@@H]2[C@@H](O)[C@H](O[C@H]3O[C@H]([C@@H](C)NC)CC[C@H]3N)[C@@H](N)C[C@H]2N)OC[C@]1(C)O
[1]
  red/green cell ratio (normalised): 0.92 (inactive)
[1]; [19]
  normalised cell number: 1.22
[1]; [20]
  normalised cell number: 1.13
[2]
  z-score: 0 (inactive)

## NC(Cc1ccc(F)cc1)C(=O)O (centres undefined)
[3]
  inhibition: 10.4%
[4]
  score: 1.23
[1]
  red/green cell ratio (normalised): 0.96 (inactive)
[1]; [19]
  normalised cell number: 0.88
[1]; [20]
  normalised cell number: 0.84
[5]
  luciferase signal: 100 AU (inactive)

## CC(C)[C@H](CO)Nc1nc(Nc2cccc(Cl)c2)c2ncn(C(C)C)c2n1
[6]
  remaining activity: 115% (inactive)
[7]
  AC50: 14.8 µM (active)
[8]
  AC50: 20.9 µM (active)
[9]
  AC50: 16.6 µM (active)
[10]
  AC50: 14.8 µM (active)
[11]
  AC50: 14.8 µM (active)
[12]
  AC50: 7.42 µM (active)
[13]
  AC50: 20.9 µM (active)
[14]
  AC50: 14.8 µM (active)
[15]
  IC50: 16.6 µM (active)
[16]; [21]
  fold change: 1.01 (inactive)
[16]; [22]
  fold change: 0.968
[16]; [23]
  cell count: 1040
[16]; [24]
  cell count: 1030
[2]
  z-score: -0.745 (inactive)

## C=C(C)[C@H]1CC=C(C(=O)O)CC1
[3]
  inhibition: 10.7%
[4]
  score: 0.26
[17]
  parasite load remaining: 101% (inactive)
  viability: 69.4%
[1]
  red/green cell ratio (normalised): 0.84 (inactive)
[1]; [19]
  normalised cell number: 1.08
[1]; [20]
  normalised cell number: 0.92
[5]
  luciferase signal: 24 AU (inactive)

## CC1CCC2(OC1)OC1CC3C4CC[C@H]5C[C@@H](O)CC[C@]5(C)C4CC(=O)[C@]3(C)C1C2C (some centres undefined)
[3]
  inhibition: 11.6%
[4]
  score: 1.42
[17]
  parasite load remaining: 106% (inactive)
  viability: 69.7%
[1]
  red/green cell ratio (normalised): 1.26 (inactive)
[1]; [19]
  normalised cell number: 1.02
[1]; [20]
  normalised cell number: 1.27

## COc1ccc(-c2cc(=O)c3c(O)cc(O[C@@H]4O[C@H](CO[C@H]5O[C@H](C)[C@@H](O)[C@H](O)[C@@H]5O)[C@@H](O)[C@H](O)[C@H]4O)cc3o2)cc1O
[3]
  inhibition: 25.9%
[4]
  score: 2.29
[17]
  parasite load remaining: 42.5% (inactive)
  viability: 98.3%
[1]
  red/green cell ratio (normalised): 0.86 (inactive)
[1]; [19]
  normalised cell number: 1.13
[1]; [20]
  normalised cell number: 0.98

## CC(C)(C)NC[C@@H](O)COc1nsnc1N1CCOCC1
[3]
  inhibition: 6.36%
[4]
  score: 1.66
[17]
  parasite load remaining: 198% (inactive)
  viability: 72.4%
[1]
  red/green cell ratio (normalised): 1.2 (inactive)
[1]; [19]
  normalised cell number: 0.88
[1]; [20]
  normalised cell number: 1.05

## CC(=O)N1CCCC1C(=O)O (centres undefined)
[17]
  parasite load remaining: 194% (inactive)
  viability: 68.3%
[1]
  red/green cell ratio (normalised): 0.79 (inactive)
[1]; [19]
  normalised cell number: 1.3
[1]; [20]
  normalised cell number: 1.03

## C/C=C(/C)C(=O)O[C@@H]1[C@H](OC(C)=O)[C@@]2(CO)C(CC1(C)C)C1=CCC3[C@@]4(C)CC[C@H](O[C@@H]5O[C@H](C(=O)O)[C@@H](O[C@@H]6O[C@H](CO)[C@@H](O)[C@H](O)[C@H]6O)[C@H](O)[C@H]5O[C@@H]5O[C@H](CO)[C@@H](O)[C@H](O)[C@H]5O)[C@](C)(CO)C4CC[C@@]3(C)[C@]1(C)C[C@H]2O (some centres undefined)
[17]
  parasite load remaining: 66% (inactive)
  viability: 87.2%
[1]
  red/green cell ratio (normalised): 0.77 (inactive)
[1]; [19]
  normalised cell number: 1.1
[1]; [20]
  normalised cell number: 0.85

## C1CCN2C[C@H]3C[C@H](CN4CCCC[C@@H]34)[C@H]2C1
[3]
  inhibition: -43.7%
[4]
  score: 1.18
[1]
  red/green cell ratio (normalised): 1.01 (inactive)
[1]; [19]
  normalised cell number: 1.18
[1]; [20]
  normalised cell number: 1.19

## CC(=O)[C@@]1(O)CCC2C3C=C(Cl)C4=CC(=O)[C@@H]5CC5[C@]4(C)C3CC[C@@]21C (some centres undefined)
[3]
  inhibition: 39.2%
[4]
  score: 0.81
[17]
  parasite load remaining: 143% (inactive)
  viability: 89.2%
[1]
  red/green cell ratio (normalised): 0.82 (inactive)
[1]; [19]
  normalised cell number: 1.07
[1]; [20]
  normalised cell number: 0.88

## CC(CCC(=O)O)[C@H]1CCC2C3CC[C@@H]4C[C@H](O)CC[C@]4(C)C3CC[C@@]21C (some centres undefined)
[17]
  parasite load remaining: 32.1% (inactive)
  viability: 67.3%
[1]
  red/green cell ratio (normalised): 0.99 (inactive)
[1]; [19]
  normalised cell number: 0.91
[1]; [20]
  normalised cell number: 0.89

## CC(=O)Oc1ccc2c(c1)CCC1C2CC[C@]2(C)C(=O)CCC12 (some centres undefined)
[17]
  parasite load remaining: 88.9% (inactive)
  viability: 66.4%
[1]
  red/green cell ratio (normalised): 0.81 (inactive)
[1]; [19]
  normalised cell number: 1.27
[1]; [20]
  normalised cell number: 1.03

## O=C1C(Cl)=C(NCCN2CCOCC2)C(=O)c2ncccc21
[6]
  remaining activity: 118% (inactive)
[7]
  AC50: 8.33 µM (active)
[8]
  AC50: 6.62 µM (active)
[9]
  AC50: 3.32 µM (active)
[10]
  AC50: 4.69 µM (active)
[11]
  AC50: 3.32 µM (active)
[12]
  AC50: 6.61 µM (active)
[13]
  AC50: 2.64 µM (active)
[14]
  AC50: 4.68 µM (active)
[15]
  IC50: 18.6 µM (active)
[16]; [21]
  fold change: 0.881 (inactive)
[16]; [22]
  fold change: 1.4
[16]; [23]
  cell count: 1390
[16]; [24]
  cell count: 1580
[18]
  SSMD: 6.65
  cell count: 6880
  plate-normalised HSF1 focus index: 1.4 (inactive)
[2]
  z-score: -0.82 (inactive)

## O=C(/C=C/c1ccc(O)c(O)c1)OC(Cc1ccc(O)c(O)c1)C(=O)O (centres undefined)
[17]
  parasite load remaining: 107% (inactive)
  viability: 70.8%
[1]
  red/green cell ratio (normalised): 1.03 (inactive)
[1]; [19]
  normalised cell number: 1.08
[1]; [20]
  normalised cell number: 1.12

## CC1=C2C(=CO[C@H](C)[C@H]2C)C(=O)C(C(=O)O)=C1O
[3]
  inhibition: 1.38%
[4]
  score: 0.74
[1]
  red/green cell ratio (normalised): 1.08 (inactive) and 1.06 (inactive) and 0.92 (inactive)
[1]; [19]
  normalised cell number: 0.92 and 0.97 and 1.03
[1]; [20]
  normalised cell number: 0.99 and 1.03 and 0.95
[5]
  luciferase signal: 52 AU (inactive)

## C[N+]1(C)C2CC(OC(=O)[C@@H](CO)c3ccccc3)CC1C1OC12 (some centres undefined)
[3]
  inhibition: 17.7%
[4]
  score: 1.45
[17]
  parasite load remaining: 89.5% (inactive) and 73.4% (inactive)
  viability: 78.8% and 91.6%
[1]
  red/green cell ratio (normalised): 1.4 (inactive)
[1]; [19]
  normalised cell number: 0.85
[1]; [20]
  normalised cell number: 1.19

## CC1(C)C2CC[C@]3(C)C(C(=O)C=C4[C@@H]5C[C@@](C)(C(=O)O)CC[C@]5(C)CC[C@]43C)[C@@]2(C)CC[C@@H]1O (some centres undefined)
[3]
  inhibition: 22.2%
[4]
  score: 2.09
[17]
  parasite load remaining: 94.2% (inactive)
  viability: 71%
[1]
  red/green cell ratio (normalised): 0.98 (inactive)
[1]; [19]
  normalised cell number: 0.92
[1]; [20]
  normalised cell number: 0.89

## CC1(C)C2CC[C@]3(C)C(C(=O)C=C4[C@H]5C[C@@](C)(C(=O)O)CC[C@]5(C)CC[C@]43C)[C@@]2(C)CC[C@@H]1O (some centres undefined)
[3]
  inhibition: -22.8%
[4]
  score: 2.14
[1]
  red/green cell ratio (normalised): 1.07 (inactive)
[1]; [19]
  normalised cell number: 1.03
[1]; [20]
  normalised cell number: 1.11
